# Assay results reported in the supplement of paper PMC8728848.
# This excerpt belongs to a sample that is enriched for the strongest signals.
# Experiments:
# Test in all cases: glycan array binding signal (z-score within array); higher = stronger binding
# Conditions in all cases: glycan notation: IUPAC condensed, linker removed
# [1] = target: Fuc(a1-2)Gal(b1-3)GlcNAc(b1-3)[Fuc(a1-2)Gal(b1-3)GlcNAc(b1-6)]GalNAc
# Method in brief: (§1)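 Glycan array binding is given as a within-array Z-score, which can be read as non-binding when negative. The arrays, 3228 of them, came from the Consortium for Functional Glycomics database and were retained only where the protein sequence was available. Z-scores were averaged across arrays of the same protein sequence at different concentrations or buffers and across linkers.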
# [2] = target: Fuc(a1-2)Gal(b1-3)[Fuc(a1-4)]GlcNAc(b1-3)[Gal(b1-4)GlcNAc(b1-6)]Gal(b1-4)Glc
# Method in brief: as §1
# [3] = target: Fuc(a1-2)Gal(b1-4)GlcNAc(b1-3)Gal(b1-4)GlcNAc(b1-3)Gal(b1-4)GlcNAc
# Method in brief: as §1
# [4] = target: Fuc(a1-2)Gal(b1-4)GlcNAc(b1-6)GalNAc
# Method in brief: as §1
# [5] = target: Fuc(a1-2)[Gal(a1-3)]Gal(b1-3)GlcNAc(b1-2)Man(a1-3)[Fuc(a1-2)[Gal(a1-3)]Gal(b1-3)GlcNAc(b1-2)Man(a1-6)]Man(b1-4)GlcNAc(b1-4)[Fuc(a1-6)]GlcNAc
# Method in brief: as §1
# [6] = target: Fuc(a1-2)[Gal(a1-3)]Gal(b1-3)GlcNAc(b1-6)GalNAc
# Method in brief: as §1
# [7] = target: Fuc(a1-2)[GalNAc(a1-3)]Gal(b1-3)GlcNAc(b1-3)GalNAc
# Method in brief: as §1
# [8] = target: Fuc(a1-3)[Gal(b1-4)]GlcNAc(b1-2)Man(a1-3)[Fuc(a1-3)[Gal(b1-4)]GlcNAc(b1-2)Man(a1-6)]Man(b1-4)GlcNAc(b1-4)GlcNAc
# Method in brief: as §1
# [9] = target: Gal(a1-3)Gal(b1-3)GlcNAc(b1-2)Man(a1-3)[Gal(a1-3)Gal(b1-3)GlcNAc(b1-2)Man(a1-6)]Man(b1-4)GlcNAc(b1-4)GlcNAc
# Method in brief: as §1
# [10] = target: Gal(a1-3)Gal(b1-3)[Fuc(a1-4)]GlcNAc(b1-2)Man(a1-3)[Gal(a1-3)Gal(b1-3)[Fuc(a1-4)]GlcNAc(b1-2)Man(a1-6)]Man(b1-4)GlcNAc(b1-4)GlcNAc
# Method in brief: as §1
# Gal(b1-2)Gal = target: Gal(b1-2)Gal
# Method in brief: as §1
# Gal(b1-3)Gal = target: Gal(b1-3)Gal
# Method in brief: as §1
# [11] = target: Gal(b1-3)GalNAc(a1-3)[Fuc(a1-2)]Gal(b1-4)GlcNAc
# Method in brief: as §1
# [12] = target: Gal(b1-3)GlcNAc(a1-6)Gal(b1-4)GlcNAc
# Method in brief: as §1
# [13] = target: Gal(b1-3)[Fuc(a1-4)]GlcNAc(b1-6)GalNAc
# Method in brief: as §1
# [14] = target: Gal(b1-3)[GlcNAc(b1-6)]GalNAc
# Method in brief: as §1
# [15] = target: Gal(b1-4)GlcNAc(b1-2)Man(a1-3)[Gal(b1-4)GlcNAc(b1-2)Man(a1-6)][GlcNAc(b1-4)]Man(b1-4)GlcNAc(b1-4)[Fuc(a1-6)]GlcNAc
# Method in brief: as §1
# [16] = target: Gal(b1-4)GlcNAc(b1-2)Man(a1-3)[GlcNAc(b1-2)Man(a1-6)]Man(b1-4)GlcNAc(b1-4)GlcNAc
# Method in brief: as §1
# [17] = target: Gal(b1-4)GlcNAc(b1-2)[Gal(b1-4)GlcNAc(b1-4)]Man(a1-3)[GlcNAc(b1-4)][Gal(b1-4)GlcNAc(b1-2)[Gal(b1-4)GlcNAc(b1-6)]Man(a1-6)]Man(b1-4)GlcNAc(b1-4)GlcNAc
# Method in brief: as §1
# [18] = target: Gal(b1-4)GlcNAc(b1-3)Gal(b1-3)GalNAc
# Method in brief: as §1
# [19] = target: Gal(b1-4)GlcNAc(b1-3)Gal(b1-4)GlcNAc(b1-2)[Gal(b1-4)GlcNAc(b1-3)Gal(b1-4)GlcNAc(b1-6)]Man(a1-6)[Gal(b1-4)GlcNAc(b1-3)Gal(b1-4)GlcNAc(b1-2)Man(a1-3)]Man(b1-4)GlcNAc(b1-4)[Fuc(a1-6)]GlcNAc
# Method in brief: as §1
# [20] = target: Gal(b1-4)GlcNAc(b1-3)Gal(b1-4)GlcNAc(b1-3)Gal(b1-4)GlcNAc(b1-2)Man(a1-3)[Gal(b1-4)GlcNAc(b1-3)Gal(b1-4)GlcNAc(b1-3)Gal(b1-4)GlcNAc(b1-2)Man(a1-6)]Man(b1-4)GlcNAc(b1-4)GlcNAc
# Method in brief: as §1
# [21] = target: Gal(b1-4)GlcNAc(b1-3)Gal(b1-4)GlcNAc(b1-3)Gal(b1-4)GlcNAc(b1-2)Man(a1-3)[Gal(b1-4)GlcNAc(b1-3)Gal(b1-4)GlcNAc(b1-3)Gal(b1-4)GlcNAc(b1-2)Man(a1-6)]Man(b1-4)GlcNAc(b1-4)[Fuc(a1-6)]GlcNAc
# Method in brief: as §1
binder,measurement,setting,value
"AntigenI/IIC123 (Streptococcus mutans), C9E3B4 (protein) MASMTGGQQMGRIHFHYFKLAVQPQVNKEIRNNNDINIDRTLVAKQSVVKFQLKTADLPAGRDETTSFVLVDPLPSGYQFNPEATKAASPGFDVTYDNATNTVTFKATAATLATFNADLTKSVATIYPTVVGQVLNDGATYKNNFTLTVNDAYGIKSNVVRVTTPGKPNDPDNPNNNYIKPTKVNKNENGVVIDGKTVLAGSTNYYELTWDLDQYKNDRSSADTIQKGFYYVDDYPEEALELRQDLVKITDANGNEVTGVSVDNYTNLEAAPQEIRDVLSKAGIRPKGAFQIFRADNPREFYDTYVKTGIDLKIVSPMVVKKQMGQTGGSYENQAYQIDFGNGYASNIIINNVPKINPKKDVTLTLDPADTNNVDGQTIPLNTVFNYRLIGGIIPADHSEELFEYNFYDDYDQTGDHYTGQYKVFAKVDITFKDGSIIKSGAELTQYTTAEVDTAKGAITIKFKEAFLRSVSIDSAFQAESYIQMKRIAVGTFENTYINTVNGVTYSSLEHHHHHH",glycan array binding signal (z-score),[1],3.07
same,glycan array binding signal (z-score),[2],-0.704
same,glycan array binding signal (z-score),[3],-0.137
same,glycan array binding signal (z-score),[4],3.81
same,glycan array binding signal (z-score),[5],0.417
same,glycan array binding signal (z-score),[6],-1.42
same,glycan array binding signal (z-score),[7],2.85
same,glycan array binding signal (z-score),[8],-0.441
same,glycan array binding signal (z-score),[9],3.54
same,glycan array binding signal (z-score),[10],3.25
same,glycan array binding signal (z-score),Gal(b1-2)Gal,-0.762
same,glycan array binding signal (z-score),Gal(b1-3)Gal,-1.1
same,glycan array binding signal (z-score),[11],-0.841
same,glycan array binding signal (z-score),[12],-1.82
same,glycan array binding signal (z-score),[13],1.06
same,glycan array binding signal (z-score),[14],0.715
same,glycan array binding signal (z-score),[15],-1.3
same,glycan array binding signal (z-score),[16],-0.939
same,glycan array binding signal (z-score),[17],0.437
same,glycan array binding signal (z-score),[18],0.003
same,glycan array binding signal (z-score),[19],4.84
same,glycan array binding signal (z-score),[20],2.33
same,glycan array binding signal (z-score),[21],3.9
